A selection: hits, their analogues and other compounds. The true share with any hit is near 2.5%.
ASK1 inh: ASK1 kinase inhibitors, primary screen, biochemical, AlphaScreen; Mitogen-activated protein kinase kinase kinase 5 (Homo sapiens), Q99683; AlphaScreen MKK6 phosphorylation by ASK1, luminescence; inhibition, % at 7.44 µM; hit rate 0.99% among 22,000; AID 1159602, 2016; in the data active = inhibition above about 35%
Target sequence (Q99683 whole entry, looked up): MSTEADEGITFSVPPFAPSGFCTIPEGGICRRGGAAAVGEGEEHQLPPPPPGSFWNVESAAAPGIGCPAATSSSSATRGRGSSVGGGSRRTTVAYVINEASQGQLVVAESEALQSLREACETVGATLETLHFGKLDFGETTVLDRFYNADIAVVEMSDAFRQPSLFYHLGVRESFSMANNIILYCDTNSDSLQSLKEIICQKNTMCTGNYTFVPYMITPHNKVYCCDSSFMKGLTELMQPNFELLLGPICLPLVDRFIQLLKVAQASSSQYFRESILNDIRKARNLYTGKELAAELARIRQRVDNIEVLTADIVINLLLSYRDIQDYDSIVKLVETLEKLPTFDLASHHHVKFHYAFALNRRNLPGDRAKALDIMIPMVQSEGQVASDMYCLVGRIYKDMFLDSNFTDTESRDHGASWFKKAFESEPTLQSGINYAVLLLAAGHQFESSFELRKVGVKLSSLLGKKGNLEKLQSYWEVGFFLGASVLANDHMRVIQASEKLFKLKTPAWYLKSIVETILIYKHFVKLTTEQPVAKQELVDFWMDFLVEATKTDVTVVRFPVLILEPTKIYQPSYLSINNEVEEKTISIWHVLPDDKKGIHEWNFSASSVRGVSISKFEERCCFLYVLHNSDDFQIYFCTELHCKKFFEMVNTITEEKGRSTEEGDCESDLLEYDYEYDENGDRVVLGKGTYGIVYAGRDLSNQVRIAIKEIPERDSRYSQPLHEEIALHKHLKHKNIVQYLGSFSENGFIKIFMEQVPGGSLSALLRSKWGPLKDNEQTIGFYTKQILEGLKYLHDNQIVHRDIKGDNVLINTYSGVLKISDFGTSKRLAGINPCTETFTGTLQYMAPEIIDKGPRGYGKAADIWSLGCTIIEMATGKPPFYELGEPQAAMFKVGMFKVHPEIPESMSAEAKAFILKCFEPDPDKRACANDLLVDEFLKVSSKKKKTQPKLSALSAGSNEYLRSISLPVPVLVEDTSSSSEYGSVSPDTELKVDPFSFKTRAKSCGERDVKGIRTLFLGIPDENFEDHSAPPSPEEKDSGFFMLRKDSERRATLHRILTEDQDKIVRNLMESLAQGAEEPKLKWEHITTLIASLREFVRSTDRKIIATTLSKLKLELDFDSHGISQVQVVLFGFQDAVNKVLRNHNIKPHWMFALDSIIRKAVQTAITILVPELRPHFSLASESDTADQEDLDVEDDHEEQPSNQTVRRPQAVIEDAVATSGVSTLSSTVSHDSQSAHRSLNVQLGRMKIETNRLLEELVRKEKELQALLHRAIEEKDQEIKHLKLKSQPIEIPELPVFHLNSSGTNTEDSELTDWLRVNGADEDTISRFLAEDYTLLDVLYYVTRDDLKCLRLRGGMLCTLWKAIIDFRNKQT
ULK1 primary: ULK1 kinase inhibitors, primary screen, biochemical, AlphaScreen; AlphaScreen Atg13 phosphorylation by ULK1, luminescence; inhibition, % at 5.96 µM; Serine/threonine-protein kinase ULK1 (Homo sapiens), O75385; hit rate 1.9% among 30,000; AID 1259251, 2017; in the data active = inhibition above about 43%
Each line names hits and unclear results; the compound was inactive in the other large screens.

CCNc1nc(Nc2cc(OC)c(OC)c(OC)c2)c2[nH]cnc2n1	none
O=C(Nc1ccc2[nH]ncc2c1)C1COc2ccccc2O1 (stereo unspecified)	none
O=C(Nc1ccc(N2CCOCC2)cc1)c1cccc(Nc2ccc(-n3ccnc3)cc2)c1	ULK1 primary 44.4
O=C1CCCN1CCn1cnc2c(NCCOc3ccccc3)nc(N3CCOCC3)nc21	none
c1ccc(CNc2nc(NCCN3CCOCC3)nc3c2ncn3-c2ccccc2)cc1	none
NC(=O)c1ccccc1Nc1cc(Oc2ccccc2F)ncc1C(F)(F)F	none
CC(=O)Nc1ccc(Nc2nc(NC3CCC(O)CC3)nc3c2ncn3-c2ccsc2)cc1 (stereo unspecified)	ULK1 primary 44
c1cc(Nc2nc(NC3CC3)c3[nH]cnc3n2)ccn1	ULK1 primary 51.5
CC(=O)Nc1ccc(Nc2nc(-c3ccccc3)ncc2C)cc1	none
O=C(NCCO)C1CCN(c2ccc(Nc3ccc(C(F)(F)F)cc3)nn2)CC1	ULK1 primary 46.4
Cc1cc(Nc2ccccc2)nc(-c2ccc(C(=O)N3CCN(C)CC3)cc2)n1	none
CC(C)NC(=O)c1cccc(NC(=O)Nc2ccc(-c3cn[nH]c3)cc2)c1	none
Cc1ncn(-c2ccc(Nc3ncc4ccccc4n3)cc2)n1	ULK1 primary 44
O=C(NC1CC1)c1ccc2cncc(-c3ccsc3)c2n1	none (no result: ASK1 inh)
Nc1nccc(Nc2ccnc(Nc3ccc(N4CCOCC4)cc3)c2)n1	ULK1 primary 43.3
CC(=O)Nc1ccc(Nc2nc(NCc3cccnc3)nc3c2ncn3C(C)C)cc1	ULK1 primary 68
Cc1ncn(-c2ccc(Nc3ncc(Cl)c(-c4cnn(C)c4)n3)cc2)n1	ULK1 primary 66
Cc1cc(Nc2ccc(OCCN3CCCCC3)cc2)nc(-c2cccc(OC(F)(F)F)c2)n1	none
Cc1cncc2cccc(NC3CCCN(C(=O)C(O)c4ccc(Cl)cc4)C3)c12 (stereo unspecified)	none
Cc1ncn(-c2ccc(Nc3ncc4cccc(-c5cncc6ccccc56)c4n3)cc2)n1	none
Cc1ccc(-c2cccc3cnc(Nc4cccc(C(=O)N5CCCC5)c4)nc23)cn1	ULK1 primary 51
COc1cc(Nc2nc(NCCOc3ccccc3)c3[nH]cnc3n2)cc(OC)c1OC	ULK1 primary 78
NC(=O)c1ccc(-c2cncc(C(=O)NCc3cccc(C(F)(F)F)c3)c2)cc1	none
Cc1ncn(-c2ccc(Nc3ncc4cccc(-c5ncco5)c4n3)cc2)n1	ULK1 primary 72
O=C(Nc1ccc(N2CCOCC2)cc1)c1cccc(Nc2ccc3ncccc3c2)n1	ULK1 primary 46
O=C(NCc1ccccc1)c1ccnc(NCc2cccnc2)c1	none
CC(=O)Nc1ccc(Nc2ccnc(Nc3ccncn3)n2)cc1	ULK1 primary 68
CC(=O)Nc1ccc(Nc2nc(NCc3cccnc3)nc3c2ncn3-c2ccccc2)cc1	none
Cn1nccc1Nc1nc(C(=O)NC2CCN(Cc3ccccc3)CC2)cs1	none
COc1ccc(CCNc2cc(C)nc(Nc3nccc4ccccc34)n2)cc1	none
CN(C)c1cccc(Nc2nc(NCCOc3ccccc3)c3[nH]cnc3n2)c1	none
O=C(Nc1ccc(N2CCOCC2)cc1)c1cncc(Nc2ccncc2)c1	ULK1 primary 65.8
Cc1cc(Nc2ccc(N3CCOCC3)cc2)nc(Nc2ccccc2)n1	ASK1 inh 42.0
Nc1n[nH]c2c(Br)cc(NC(=O)C3COc4ccccc4O3)cc12 (stereo unspecified)	ULK1 primary 58
CC(C)n1cnc2c(Nc3ccc(N4CCOCC4)cc3)nc(NCc3cccnc3)nc21	ULK1 primary 47
CC(C)n1cnc2c(NCc3cccnc3)nc(Nc3ccncc3)nc21	none
c1cnc(Nc2nc(Nc3ccc4c(c3)OCO4)c3ncn(C4CCCCC4)c3n2)cn1	none
Cc1c[nH]c(=O)c2cccc(NC3CCN(C(=O)C(N)c4ccc(Br)cc4)CC3)c12 (stereo unspecified)	none
NC(=O)c1ccccc1Nc1cc(NC(=O)Cc2ccc3c(c2)OCO3)ncc1C(F)(F)F	none
O=C(NCc1cccnc1)c1csc(N2CCc3ccccc3C2)n1	none
Cc1cc(NCc2ccccc2)nc(Nc2ccc(N3CCOCC3)cc2)n1	none
O=C(Cc1ccc(Br)cc1)Nc1nc2ccc(-c3ccncc3)cc2s1	none
O=C(NCc1nc2ccccc2[nH]1)c1cccc(Nc2ccc(-n3ccnc3)cc2)c1	none
CNC(=O)c1ccccc1Nc1cc(NC(=O)Cc2ccc3c(c2)OCO3)ncc1C(F)(F)F	ULK1 primary 55.4
Cc1ncn(-c2ccc(Nc3ncc4cccc(-c5ccccn5)c4n3)cc2)n1	ULK1 primary 53
c1ccc2cc3c(cc2c1)OCC(c1nc2ncc(-c4ccncc4)cc2[nH]1)O3 (stereo unspecified)	none
COc1cc(NC(=O)Cc2cn(-c3ccc(Cl)nn3)c3ccccc23)cc(OC)c1OC	none
O=C(NCc1cccnc1)c1ccc2nc(NC3CCN(Cc4ccccc4)CC3)sc2c1	none
O=C(OCc1ccccc1)N1CCN(CCc2ccncc2)CC1	none
Cn1nccc1Nc1cc(C(=O)Nc2ccc(N3CCOCC3)cc2)ccn1	none
Cc1cc(NCc2cccc(C(F)(F)F)c2)nc(-c2ccc(N3CCOCC3)nc2)n1	none
CC(=O)Nc1ccc(Nc2nc(NCc3cccnc3)nc3c2ncn3-c2ccsc2)cc1	ULK1 primary 55
Cc1ncn(-c2ccc(Nc3ncc4cccc(-c5ccc6c(cnn6C)c5)c4n3)cc2)n1	none
O=C(NC1CC1)c1ccc(-c2nc3ncnc(NCc4ccccc4)c3[nH]2)cc1	none
CCC(C)[C@H](NC(=O)c1ncccc1Oc1nc(OC)cc(OC)n1)C(=O)OC (stereo partly specified)	none (no result: ASK1 inh)
Cc1cc(=O)[nH]c(-n2nc(C)cc2NC(=O)C23CC4CC(CC(C4)C2)C3)n1	none (no result: ASK1 inh)
COc1ccc(-c2cncc(-c3cc(N4CCC5(CC4)OCCO5)nc(C)n3)c2)cc1	none (no result: ASK1 inh)
O=C(Nc1ccc(N2CCOCC2)cc1)c1cncc(-c2ccc(N3CCOCC3)nc2)c1	none
NCCc1ccc(O)c(O)c1	ULK1 primary 74 (no result: ASK1 inh)
COc1cc(Nc2nc(Nc3ccc(NC(C)=O)cc3)c3ncn(C(C)C)c3n2)cc(OC)c1OC	none
CC(=O)Nc1ccccc1	ULK1 primary 57.7 (no result: ASK1 inh)
Cc1ncn(-c2ccc(Nc3ncc4cccc(Nc5ccccc5)c4n3)cc2)n1	none
C[C@@H](NC(=O)OC(C)(C)C)C(=O)N1CCC(C(=O)Nc2ccc3[nH]ncc3c2)C1 (stereo partly specified)	none
Cc1cnc(CNC(=O)c2ccc3cncc(-c4ccccc4)c3n2)cn1	none (no result: ASK1 inh)
Cc1ccc(-c2cccc3cnc(Nc4ccc(C(=O)N5CCOCC5)cc4)nc23)cn1	ULK1 primary 58
Cc1nc(Nc2cc(Nc3ccccn3)c(C(F)(F)F)cn2)cc(-c2cncnc2)n1	none
Cc1cnc(Nc2cccc(N(C)C)c2)nc1NC1CC1	ULK1 primary 45.8
CNC(=O)c1ccccc1Nc1cc(Nc2ccc(-c3cncnc3)cc2OC)ncc1C(F)(F)F	ULK1 primary 86
O=C(Nc1ccc(Oc2ccccc2)cc1)c1cccc(-c2cccs2)c1	none
Cc1ncn(-c2ccc(Nc3ncc(C)c(Nc4ccccc4C(N)=O)n3)cc2)n1	ULK1 primary 72
CN(C)CCNC(=O)c1ccc2c(c1)CC(c1nc3ncc(-c4ccnc(N)n4)cc3[nH]1)CO2 (stereo unspecified)	none
